From PubChem BioAssay AID2315 (National Center for Advancing Translational Sciences (NCATS), 2010)
Where “and” joins values, the source holds several entries; their conditions need not be identical. Identical values can stand only once. Screen size: about 290,000 compounds; about 27,000 (9.3%) were called active. The sample holds actives, similar compounds and a random draw of the others, so the mix is not that of the screen. Cut-off read from the data, not from the text of the source: active = inhibition mostly above about 28% (no sharp cut-off); inactive = mostly below about 43%.

test: A qHTS for Small Molecule Inhibitors of Shiga Toxin; details: Vero cells, Shiga toxin protein synthesis inhibition reporter; at 38.7 µM, active compounds read high; note: 0% is about no effect

Structure (SMILES)	inhibition
O=C(N/C(=C\c1ccc(F)cc1)C(=O)N1CCCCCC1)c1ccccc1	-12.7% (inactive)
Fc1cc(F)c2nc(Nc3nc4c(F)cccc4s3)sc2c1	28.3% (inactive)
O=C(Cc1ccc(Cl)cc1)NC(=S)Nc1ccccc1O	-14.5% (inactive)
Cc1cc(OCC(=O)NCC(O)c2ccccc2)c2c(C)c(C)c(=O)oc2c1 (stereo not drawn)	0.938% (inactive)
COc1ccc(N(C(=O)c2snc(C(N)=O)c2N)C(C(=O)NC2CCCC2)c2ccco2)cc1OC (stereo not drawn)	10.1% (inactive)
CC1CCCC(NC(=O)c2cccc(N3CCCC3=O)c2)C1C (stereo not drawn)	87.5% (active)
O=C(Nc1ccc(C(=O)N2CCCCC2)cc1)c1cccc([N+](=O)[O-])c1	27.3% (inactive)
CCOc1ccc2c(c1)c(=O)c(S(=O)(=O)c1ccc(C)cc1)cn2CC	-4.36% (inactive)
CCOC(=O)c1cc(Sc2ccccc2N)cc(C(=O)OCC)n1	-2.59% (inactive)
Nc1cccc(-c2cc(-c3ccccc3)nc(-c3cccc(N)c3)n2)c1	-3.83% (inactive)
Cc1ccc2[nH]c(=O)c(CN(C)S(=O)(=O)c3cccc4nonc34)cc2c1	-4.87% (inactive)
O=C(/C=C/c1ccco1)NC(=S)N1CCCCC1	47.5% (active)
COC(=O)c1ccc(CN2C(=O)NC(c3ccccc3)(c3ccccc3)C2=O)o1	21.7% (inactive)
Cc1ccc(CNC(=O)[C@@H](NC(=O)Cc2ccccc2)C(C)C)cc1	-12.1% (inactive)
Cc1cc(NC(=O)CSc2nnc(-c3ccc(Cl)s3)o2)no1	20.2% (inactive)
COc1ccc(/C=N/NC(=O)C2CC2)c(OC)c1OC	-1.72% (inactive)
CCN1C(=NCC(C)C)N[C@@H](CCc2ccccc2)[C@H](C(=O)NCC(C)C)[C@H]1C	-2.89% (inactive) and 9.38% (inactive)
CCc1ccccc1N(CC(=O)NCC1CCCO1)C(=O)CCC(=O)Nc1nccs1 (stereo not drawn)	-6.86% (inactive)
C[C@H](NC(=O)C1CC(=O)N(c2ccc3c(c2)OCO3)C1)C(=O)NCc1ccco1 (stereo partly drawn)	-4.62% (inactive)
COc1ccccc1-n1c(C)nc2cc(C(=O)NCc3ccc4c(c3)OCO4)ccc21	11.2% (inactive)
CN(C)c1ccc(-n2cccc2/C=C2/SC(=Nc3ccc(F)cc3)NC2=O)cc1	-12.2% (inactive)
Cc1ccc2nc(-c3ccncc3)cc(C(=O)Nc3ccncc3)c2c1	11.4% (inactive)
CCOc1ccc(N2C(=O)CC(N(CCc3ccc(OC)c(OC)c3)C(=S)Nc3ccccc3)C2=O)cc1 (stereo not drawn)	9.09% (inactive)
O=C(NCCCn1ccnc1)C1CCCN(S(=O)(=O)c2cc(Cl)ccc2Cl)C1 (stereo not drawn)	-13% (inactive)

Structure (SMILES)	inhibition
COC(=O)c1ccc(NCC(=O)c2ccccc2)cc1	85.2% (active)
Cc1nn(CC(=O)NC2CCCCC2)c(=O)c2cccn12	1.03% (inactive)
O=C(Nc1cnccn1)c1cccnc1	11% (inactive)
O=C(CCN1C(=O)c2ccncc2C1=O)Nc1ccc2c(c1)OCCO2	13.6% (inactive)
O=C(NCC(=O)N1CCC2(CC1)NCCc1[nH]cnc12)c1ccc(Br)cc1	-10% (inactive)
c1ccc(Cc2ccc(OCCn3ccnc3)cc2)cc1	1.57% (inactive)
Cn1ncc(Br)c1C(=O)NC1CCCC1	-7.94% (inactive)
O=C(COc1ccccc1[N+](=O)[O-])NC1CC1	19.4% (inactive)
CC(=O)Nc1ccc(S(=O)(=O)N2CCC(NC(=O)c3ccccc3)CC2)cc1	37.8% (inactive)
CCc1cc2c(=O)c(-c3ccc(F)cc3)c(C(F)(F)F)oc2cc1OCC(=O)O	5.27% (inactive)
CCN1C(=NCc2ccc(OC)cc2)N[C@@H](CCc2ccccc2)[C@H](C(=O)NCc2ccc(OC)cc2)[C@H]1C	2.67% (inactive) and -2.62% (inactive)
COC(=O)[C@@H]1CCCN1C(=O)c1cc(COc2cccc3cccnc23)on1	18.1% (inactive)
O=C(NC(=S)Nc1ccc(Cl)c(C(=O)O)c1)c1cncc(Br)c1	14.6% (inactive)
O=C(c1ccc(CSc2ccccc2)cc1)N1CCCCCC1	17.6% (active)
CCN1CCN(C(=O)C2CCN(S(=O)(=O)c3cc(Cl)ccc3Cl)CC2)CC1	-5.92% (inactive)
O=C1c2ccccc2NC(c2ccc(-c3cccc(Cl)c3)o2)N1O (stereo not drawn)	58.1% (active)
Cc1ccc(C2CC2C(=O)NN)cc1 (stereo not drawn)	-15.4% (inactive)
Cc1nc(SCC(=O)Nc2cc(C)on2)c2c3c(sc2n1)CCCC3	21.2% (active)
Cc1cccc(NC(=O)Nc2cccc(Oc3c(F)c(F)c(F)c(F)c3F)c2)c1	-0.582% (inactive)
O=C(Nc1cccnc1Cl)c1cc(-c2cccc(Cl)c2)on1	-1.68% (inactive)
COc1cc(Nc2nc3ccc(Cl)cc3n3cnnc23)cc(OC)c1OC	-9.44% (inactive)
COc1ccc(CC(=O)Nc2cc(S(=O)(=O)N3CCCCC3)ccc2N2CCN(C)CC2)cc1	2.85% (inactive)
CC(C)CC(=O)c1c[nH]c(C(=O)NCc2ccccc2)c1	-10% (inactive)
COc1ccc(-n2ncc3c(N4CCc5ccccc54)ncnc32)cc1	105% (active)

Structure (SMILES)	inhibition
CCOC(=O)C1(Cc2cccc(OC)c2)CCCN(S(=O)(=O)c2cccnc2)C1 (stereo not drawn)	-9.17% (inactive)
C[C@@H](NC(=O)[C@@H]1Cc2ccccc2CN1)C(=O)NC1CCCC1	-1.81% (inactive)
OC(COc1ccc(Br)cc1)CN1CCCC1 (stereo not drawn)	-1.94% (inactive)
CCCNC(=O)c1c(N)n(-c2ccc(S(N)(=O)=O)cc2)c2nc3ccccc3nc12	-14.1% (inactive)
Cc1ccc(-c2csc(N(Cc3ccco3)C(=O)c3cccs3)n2)cc1	18.8% (inactive)
O=C(c1noc2c1CCCC2)N1CCc2ccccc2C1	67.4% (active)
CC(C)(C)c1ccc(Cn2nnc3c(=O)[nH]c(C4CCCN(C(=O)c5ccco5)C4)nc32)cc1 (stereo not drawn)	2.02% (inactive)
CC(C)OC(=O)c1ccc(COc2ccc3ccc(=O)oc3c2)o1	56.4% (active)
CNc1nc(Nc2ccc(C)c(Cl)c2)nc(N)c1[N+](=O)[O-]	68.3% (active)
COc1ccccc1N1CCN(C(=O)c2c(-c3c(Cl)cccc3Cl)noc2C)CC1	-7.02% (inactive)
COc1ccc(CNc2ccc3c(c2)CCC3)cc1OC	37.9% (inactive)
CCc1nnc(NC(=O)c2sc3nc(C)cc(COC)c3c2N)s1	53.1% (inactive)
CC(C)C(=O)OCC(=O)Nc1ccc2c(c1)CCC2	14.2% (inactive)
O=C(N/N=C/c1c(O)n(C2CC2)c(=S)[nH]c1=O)c1ccccc1Cl	30.7% (inactive)
CCN(CC)c1ccc(/C=N/Nc2nc(C)cc(C)n2)c(O)c1	28.1% (active)
O=C(Oc1ccc([N+](=O)[O-])cc1)c1ccc2ccccc2n1	-35.6% (active)
COc1ccc(C2=NS(=O)(=O)N(C)C(C(=O)N3CCCCC3)=C2)cc1	-2.94% (inactive)
O=C1CSC(=S)N1c1ccc(Cl)c(Cl)c1	24.6% (inactive)
CC(=O)NC(=S)Nc1ccc(NC(=S)NC(=O)c2ccc([N+](=O)[O-])cc2)cc1	-11.1% (inactive)
CC(=NCc1ccco1)c1c(C(F)(F)F)[nH]n(-c2nc3ccccc3s2)c1=O	122% (active)
CCOc1cccc(/C=N/N2C(=O)CSC2=S)c1O	38% (active)
CCCCC[C@H]1CN(C2CCCCC2)C(=O)[C@@H]1CC(=O)NCc1ccc(OC)cc1	-2.81% (inactive)
Cc1ccc(-n2[nH]c(C)c(/C=N/NC(=O)c3cccc([N+](=O)[O-])c3)c2=O)cc1C	62.4% (active)
CCn1nc(C)c(CNC(=O)C2CCC(=O)N(Cc3cccc(F)c3)C2)c1C (stereo not drawn)	-13.2% (inactive)

Structure (SMILES)	inhibition
Cc1occc1C(=O)Nc1nnc(C2CCCCC2)s1	60.1% (active)
Cc1ccc(NC(=S)NCCc2ccc(Cl)cc2)c(C)c1	13.6% (inactive)
CNC(=S)N1N=C(c2ccccc2)CC1c1ccc(Br)cc1 (stereo not drawn)	34.3% (active)
O=C(NCCc1c[nH]c2ccccc12)c1cccc(Br)c1	22.8% (inactive)
Cc1ccc(COc2ccc(/C=N/NC(=O)CN3CCCCC3)cc2)cc1	87.5% (active)
CCC(C(=O)Nc1ccc2c(c1)OCCO2)c1ccccc1 (stereo not drawn)	34.4% (inactive)
COc1ccc(S(=O)(=O)Nc2cccc3cccnc23)c(N)c1	-26.8% (inactive)
CC(=O)c1ccc(NC(=O)c2ccc3c(Cl)c4c(nc3c2)CCCC4)cc1	-8.45% (inactive)
O=C(c1cccs1)N(Cc1cc2ccccc2[nH]c1=O)CC1CCCO1 (stereo not drawn)	-16% (inactive)
CCCCNC(=O)N(O)C1N(/N=C/c2ccccc2O)C(=S)SC1(C)C (stereo not drawn)	34.2% (active)
COc1ccc(NC(=O)CCS(=O)(=O)c2cc3c(cc2Cl)NC(=O)CO3)cc1OC	-4.27% (inactive)
Cc1ccc(CN2CCCOCCS2(=O)=O)cc1	-6.69% (inactive)
Cc1ccc2c(c1)NCC(C(=O)NC1CCC(C)CC1)O2 (stereo not drawn)	64.8% (active)
CN(C)N1C(N)=C(C#N)C(c2ccc(Br)cc2)C2=C1CCCC2=O (stereo not drawn)	-14.3% (inactive)
CN(C(=O)COC(=O)c1nc(Cl)ccc1Cl)C1CCS(=O)(=O)C1 (stereo not drawn)	-15.4% (inactive)
COc1ccc(-n2nc(C(=O)NCC(=O)N3CCC(C(N)=O)CC3)c3ccccc3c2=O)cc1OC	-12.3% (inactive)
CC1CCCCN1C(=O)Cn1c(=O)oc2cc(S(=O)(=O)N3CCCCC3)ccc21 (stereo not drawn)	12.7% (inactive)
CCCc1nnc(SCC(=O)N2C(C)CCCC2C)n1CC (stereo not drawn)	3.99% (inactive)
COc1ccc(NC(=O)NCc2ccc3c(c2)OCO3)c(OC)c1	-9.62% (inactive)
Cc1nn(CC(=O)N/N=C/c2ccc(F)cc2)c(C)c1[N+](=O)[O-]	-12.8% (inactive)
O=C(Nc1cccc(-c2cccc(Cl)c2)c1)C1CCN(C2CCC2)CC1	18.3% (inactive)
